{
  "source": "PubChem BioAssay AID893",
  "about": "(National Center for Advancing Translational Sciences (NCATS), 2007)",
  "note": "Where “and” joins values, the source holds several entries; their conditions need not be identical. Equal values may be shown once. About 5,700 (7.6%) of roughly 75,000 compounds were called active. Another 7% or so got no clear call; they are omitted. Calls follow the shape of the dose curve; as a rule, active = well fitted inhibition curve with a large enough effect; inconclusive = small, poorly fitted or top-dose-only effect; inactive = no such curve, though single readings can be large or run the other way. The sample as a whole holds a higher share of actives than the screen did.",
  "data": [
    {"target": "3-hydroxyacyl-CoA dehydrogenase type-2 (Homo sapiens) (UniProt Q99714)", "test": "qHTS Assay for Inhibitors of HSD17B4, hydroxysteroid (17-beta) dehydrogenase 4; also: potency is read from the fitted curve at half-maximal effect;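 also: the protocol describes HADH2 (HSD17B10) and not the HSD17B4 of the title; nearly all actives have a fitted effect of over 70% in size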; as to activity change, negative = inhibition: % is scaled to controls: 0 for no effect and ±100 for the full control effect", "conditions": "recombinant HSD17B10, NADH fluorescence kinetic; series mostly up to 57.1 µM; activity change, negative = inhibition: at the top concentration", "how_it_was_run": "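Enzyme plus compound, 15 min room temperature; substrate mix added (NAD+ 1 mM, beta-hydroxybutyryl-CoA 90 uM final); plates read kinetically for NADH fluorescence. HADH2 was His-tagged, E. coli-derived, 20 nM.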", "values": [
      {"compound": "CC(C)C1=CC2=CC[C@@H]3[C@](C)(CO)CCC[C@]3(C)C2CC1", "note": "(some centres not stated)", "activity change, negative = inhibition": "9.63% (inactive)"},
      {"compound": "CCN(CC(=O)NCc1cccs1)c1nnnn1-c1ccccc1", "activity change, negative = inhibition": "18.2% (inactive)"},
      {"compound": "COc1cc(OC)c(C(=O)NC2CCCCCC2)cc1OC", "activity change, negative = inhibition": "-14% (inactive)"},
      {"compound": "CCOC(=O)c1sc(=S)n2c1[nH]c(=O)c1ccc(C(=O)OC)cc12", "Potency": "20 µM (active)"},
      {"compound": "COc1ccc(S(=O)(=O)N2CCCC(C(=O)N3CCN(C)CC3)C2)cc1C", "note": "(configuration not stated)", "activity change, negative = inhibition": "10.7% (inactive)"},
      {"compound": "COC(=O)c1ccc2c(=O)n(CC3CCCO3)c(=S)[nH]c2c1", "note": "(configuration not stated)", "activity change, negative = inhibition": "-2.48% (inactive)"},
      {"compound": "Cc1ccc(CCn2c3c(c4ccccc42)CN(C)CC3)cn1", "activity change, negative = inhibition": "-4.43% (inactive)"},
      {"compound": "COc1ccc(-c2cc3ccc(OCc4nn[nH]n4)cc3oc2=O)cc1", "Potency": "25.1 µM (active)"},
      {"compound": "C=CCSc1nnc(Cn2c(=O)sc3ccccc32)n1C", "activity change, negative = inhibition": "7.1% (inactive)"},
      {"compound": "COc1ccc(Oc2ncc3nc(-c4ccc(F)cc4)c(=O)n(C)c3n2)cc1", "Potency": "31.6 µM (active)"},
      {"compound": "CCOc1ccc(NC(=O)CSc2nc3c(c(=O)n2-c2ccccc2OC)SCC3)cc1", "activity change, negative = inhibition": "-23.4% (inactive)"},
      {"compound": "CCn1ncc(Br)c1C(=O)Nc1cc(C)ccc1F", "activity change, negative = inhibition": "7.14% (inactive)"},
      {"compound": "Cc1cccc(Br)c1", "activity change, negative = inhibition": "2.64% (inactive)"},
      {"compound": "Cn1c(=O)n2n(c1=O)[C@H]1[C@H](O)[C@H]3O[C@H]3C(=O)[C@H]1CC2", "activity change, negative = inhibition": "-7.54% [at 11.4 µM] (inactive)"},
      {"compound": "Cc1ccccc1C(=O)NCCN=C1NS(=O)(=O)c2ccccc21", "activity change, negative = inhibition": "-2.36% (inactive)"},
      {"compound": "CCCCn1c(SCC(=O)NCC2CCCO2)nc2ccc(N3CCOCC3)cc2c1=O", "note": "(configuration not stated)", "Potency": "31.6 µM (active)"},
      {"compound": "C=CCN1C(=O)C(O)(CC(=O)c2ccc(Cl)cc2)c2ccccc21", "note": "(configuration not stated)", "activity change, negative = inhibition": "-9.85% (inactive)"},
      {"compound": "CCOc1ccc(C(=O)Nc2cc(OC)ccc2OC)cc1", "activity change, negative = inhibition": "-11.3% (inactive)"},
      {"compound": "O=C(NCc1ccccn1)c1c(O)c2c([nH]c1=O)CCCC2", "activity change, negative = inhibition": "-2.63% (inactive)"},
      {"compound": "CC(C)c1ccc(NS(=O)(=O)c2cn(C)c(=O)n(C)c2=O)cc1", "activity change, negative = inhibition": "-7.68% (inactive)"},
      {"compound": "CO[C@@H]1COC(=O)[C@H](Cc2ccccc2)NC(=O)C/C=C\\[C@@H](C)[C@H](OC)COC(=O)[C@@H](C)NC(=O)C/C=C\\[C@H]1C", "activity change, negative = inhibition": "5.16% [at 11.4 µM] (inactive) and 0.0428% [at 11.4 µM] (inactive)"},
      {"compound": "CCn1c(COc2cccc(OC)c2)nnc1SCC(=O)N1CCOCC1", "activity change, negative = inhibition": "-0.496% (inactive)"},
      {"compound": "CC(C(=O)Nc1ccccc1-c1ccccc1)N1CCOCC1", "note": "(configuration not stated)", "activity change, negative = inhibition": "12.3% (inactive)"},
      {"compound": "O=C1Nc2c(Br)cc(Br)cc2C1(O)N1CCOCC1", "note": "(configuration not stated)", "activity change, negative = inhibition": "0.821% (inactive)"},
      {"compound": "CCN1C(=O)c2cccc3c(N)ccc1c23", "activity change, negative = inhibition": "0.994% (inactive)"},
      {"compound": "O=C(Nc1ccncc1)c1cc2ccccc2o1", "activity change, negative = inhibition": "10.3% (inactive)"},
      {"compound": "CCCN(C/C=C\\I)[C@@H]1CCc2cccc(O)c2C1", "activity change, negative = inhibition": "-5.72% (inactive)"},
      {"compound": "COc1cc2[nH]c(=S)n(Cc3ccc(C)o3)c(=O)c2cc1OC", "activity change, negative = inhibition": "-14% (inactive)"},
      {"compound": "COc1ccc(-n2nnc3c(=O)n(CC(=O)OCc4ccccc4)cnc32)cc1", "activity change, negative = inhibition": "1.02% (inactive)"},
      {"compound": "COc1cc(Cl)cc(C2NC(=O)NC(C)=C2C(=O)NCc2ccccc2)c1O", "note": "(configuration not stated)", "activity change, negative = inhibition": "8.34% (inactive)"},
      {"compound": "O=C(CSC1=Nc2ccccc2C2=NC(c3ccccc3)C(=O)N12)NCC1CCCO1", "note": "(configuration not stated)", "Potency": "31.6 µM (active)"},
      {"compound": "Cc1c(S(=O)(=O)O)oc2c1C(=O)C(=O)c1c-2ccc2c1CCCC2(C)C", "Potency": "10 µM (active)"},
      {"compound": "CN(C)CCSS(=O)(=O)O", "activity change, negative = inhibition": "8.4% [at 11.4 µM] (inactive)"},
      {"compound": "CN(C)CCSc1nc(N)c2c3c(sc2n1)COC(C)(C)C3", "activity change, negative = inhibition": "-7.11% (inactive)"},
      {"compound": "Cc1cccn2c(=O)c3cc(C#N)c(=O)n(CCCN4CCOCC4)c3nc12", "Potency": "31.6 µM (active)"},
      {"compound": "Cc1cc(C(=O)OCC(=O)c2c(N)n(C)c(=O)n(C)c2=O)c(C)o1", "activity change, negative = inhibition": "7.96% (inactive)"},
      {"compound": "CC(=O)Nn1cc2c(=O)n(C)c(=O)n(C)c2c1", "activity change, negative = inhibition": "5.62% (inactive)"},
      {"compound": "CC1CCN(Cc2nc3c(c(=O)n(C)c(=O)n3C)n2CCc2ccccc2)CC1", "activity change, negative = inhibition": "5.22% (inactive)"},
      {"compound": "C=C(C)Cn1c(N2CCN(CC)CC2)nc2c1c(=O)[nH]c(=O)n2C", "activity change, negative = inhibition": "1.14% (inactive)"},
      {"compound": "COc1cccc(Cn2c(=O)c(CCc3ccccc3)nc3cnc(N(C)C)nc32)c1", "Potency": "25.1 µM (active)"},
      {"compound": "CCCn1c(C(O)c2ccc(OCC)cc2)nc2ccccc21", "note": "(configuration not stated)", "activity change, negative = inhibition": "4.24% (inactive)"},
      {"compound": "CCCn1c(=NC(C)=O)c(C(=O)OCC)cc2c(=O)n3ccccc3nc21", "Potency": "20 µM (active)"},
      {"compound": "COc1cccc(-n2c(Cc3cc(=O)[nH]c(=O)[nH]3)nnc2SCC(=O)Nc2ccccc2)c1", "activity change, negative = inhibition": "13.3% (inactive)"},
      {"compound": "CN1CCCC1CCO[C@@](C)(c1ccccc1)c1ccc(Cl)cc1", "note": "(some centres not stated)", "activity change, negative = inhibition": "-1.15% (inactive)"},
      {"compound": "CCOC(=O)CSc1nnc(CNc2ccc(F)cc2)o1", "activity change, negative = inhibition": "-11.8% (inactive)"},
      {"compound": "COC(=O)c1cc(S(=O)(=O)NC2CCN(Cc3ccccc3)CC2)cn1C", "activity change, negative = inhibition": "-3.37% (inactive)"},
      {"compound": "N#Cc1c(NC(=O)CCCN2C(=O)c3ccccc3C2=O)oc(-c2ccccc2)c1-c1ccccc1", "activity change, negative = inhibition": "5.71% (inactive)"},
      {"compound": "CCn1cc(C(=O)NC2CCCCCC2)c(=O)c2cc(S(=O)(=O)N3CCCCC3)ccc21", "activity change, negative = inhibition": "-5.45% (inactive)"},
      {"compound": "NCC(=O)[C@@H](O)[C@H](O)[C@H](O)CO", "activity change, negative = inhibition": "0.448% [at 11.4 µM] (inactive)"},
      {"compound": "CCN(CC)S(=O)(=O)c1cccc(C(=O)Nc2ccccc2)c1", "activity change, negative = inhibition": "2.56% (inactive)"},
      {"compound": "CCOC(=O)CSc1nccc(N(C)C)c1C#N", "activity change, negative = inhibition": "-0.126% (inactive)"},
      {"compound": "CCOC(=O)c1cc2cc(C)ccc2[nH]1", "activity change, negative = inhibition": "-29.8% (inactive)"},
      {"compound": "Cc1cc(C)c2c(n1)nn1c(N3CCOCC3)cc(C)nc21", "Potency": "12.6 µM (active)"},
      {"compound": "COc1ccccc1NC(=O)CSc1nc2sc(C)c(C)c2c(=O)n1Cc1ccco1", "activity change, negative = inhibition": "-11.5% (inactive)"},
      {"compound": "COc1ccccc1N1CCN(CCN2C(=O)c3ccccc3C(C)(C)C2=O)CC1", "activity change, negative = inhibition": "-13.9% (inactive)"},
      {"compound": "O=C(NCc1cn2ccsc2n1)Nc1ccc(Cl)cc1", "activity change, negative = inhibition": "10.3% (inactive)"},
      {"compound": "CC(C)CO/N=C1/C[C@@H](O)[C@@H](O)[C@@H]2[C@@H]3C(=O)N(C[C@@H]4CCCO4)C(=O)[C@H]3CC[C@@H]12", "activity change, negative = inhibition": "9.42% [at 11.4 µM] (inactive)"},
      {"compound": "COc1ccc(CCN(Cc2cc3cccc(C)c3[nH]c2=O)C(=O)N2CCCC2)cc1OC", "activity change, negative = inhibition": "-9.05% (inactive)"},
      {"compound": "CCN(Cc1nc2ccccc2c(=O)[nH]1)Cc1cc(=O)oc2cc(C)c(C)cc12", "activity change, negative = inhibition": "-3.58% (inactive)"},
      {"compound": "Cc1cc(C)cc(OCc2nnc(SCC(=O)Nc3ccccc3)o2)c1", "activity change, negative = inhibition": "8.07% (inactive)"},
      {"compound": "c1ccc(CSc2nnc(-c3ccco3)c(-c3ccco3)n2)cc1", "Potency": "10 µM (active)"},
      {"compound": "CCc1c(C)sc(NC(=O)c2ccc(Br)o2)c1C(=O)OC", "Potency": "31.6 µM (active)"},
      {"compound": "Cc1nc2ccc(S(=O)(=O)NC(C(=O)N3CCCCCC3)C(C)C)cc2s1", "note": "(configuration not stated)", "activity change, negative = inhibition": "4.54% (inactive)"},
      {"compound": "CN(CCOc1ccc(CC2SC(=O)NC2=O)cc1)c1ccccn1", "note": "(configuration not stated)", "Potency": "31.6 µM (active)"},
      {"compound": "COc1cc2[nH]c(=O)n(CCC(=O)NC3CCN(Cc4ccccc4)CC3)c(=O)c2cc1OC", "activity change, negative = inhibition": "-23.8% (inactive)"},
      {"compound": "Cc1nc2ccccc2c(=O)n1CCCn1ccnc1", "activity change, negative = inhibition": "2.75% (inactive)"},
      {"compound": "CCCOC(=O)Cc1c(O)c2ccccc2[nH]c1=O", "Potency": "31.6 µM (active)"}
    ]}
  ]
}
